# From PubChem BioAssay (NCI)
# About 79,000 compounds went through this panel and 15% of them were active in at least one assay; those are over-represented in the sample as a whole. Unmarked numbers belong to inactive results. Activity calls are given as the source filed them. Cut-off read from the data, not from the text of the source: active = growth inhibition above about 70%; inactive = the rest.
# Tests used:
# [1] = NCI Yeast Anticancer Drug Screen. Data for the wt1 strain (AID 149);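 note: 0% = growth of vehicle-treated wt1 cultures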; settings: S. cerevisiae wt1 strain (SPY 50644) growth inhibition, stronger effect = higher value
# How it was run: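 Yeast wt1 strain exposed to compounds; growth inhibition measured relative to vehicle-treated controls.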
# [2] = NCI Yeast Anticancer Drug Screen. Data for the rad50EPP+ strain (AID 151);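 note: 0% = growth of vehicle-treated control cultures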; settings: S. cerevisiae rad50 mutant strain, stronger effect = higher value
# How it was run: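 Genetically defined yeast (rad50EPP+, DNA damage repair alteration) is grown with compound, and inhibition of growth is expressed relative to vehicle-treated controls.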
# [3] = NCI Yeast Anticancer Drug Screen. Data for the rad50 strain (AID 155);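 note: 0% = growth of vehicle-only cultures of the same strain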; settings: S. cerevisiae rad50 strain growth inhibition, stronger effect = higher value
# How it was run: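 Yeast carrying a defined DNA repair defect were exposed to test compounds, and growth was compared with vehicle-treated controls to give percent inhibition.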
# [4] = NCI Yeast Anticancer Drug Screen. Data for the mec2-1 strain (AID 157); settings: S. cerevisiae mec2-1 strain, stronger effect = higher value
# How it was run: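 Each compound was tested on mec2-1 yeast, a strain altered in DNA damage repair or cell cycle control. Growth inhibition is reported relative to vehicle.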
# [5] = NCI Yeast Anticancer Drug Screen. Data for the rad14 strain (AID 159);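 note: 0% = growth of vehicle-treated control cultures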; settings: S. cerevisiae rad14 strain growth inhibition, stronger effect = higher value
# How it was run: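 Yeast cells carrying a defined DNA-repair defect were exposed to compounds, and growth inhibition was calculated relative to vehicle-treated control cultures.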
# [6] = NCI Yeast Anticancer Drug Screen. Data for the sgs1 mgt1 strain (AID 161);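 note: 0% = growth of cultures given vehicle only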; settings: S. cerevisiae sgs1 mgt1 strain, stronger effect = higher value
# How it was run: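 Genetically altered yeast, compound exposure, growth inhibition relative to vehicle.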
# [7] = NCI Yeast Anticancer Drug Screen. Data for the CLN2oe strain (AID 163);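 note: 0% = growth of vehicle-only control cultures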; settings: S. cerevisiae CLN2oe strain, stronger effect = higher value
# How it was run: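 First, the altered yeast strain was treated with each compound; second, its growth was measured; finally, inhibition was derived by comparison with vehicle controls.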
# [8] = NCI Yeast Anticancer Drug Screen. Data for the bub3 strain (AID 167); settings: S. cerevisiae bub3 mutant strain, stronger effect = higher value
# How it was run: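 Compounds were applied to a genetically altered yeast strain carrying a cell-cycle control defect. Growth inhibition was scored against vehicle-treated controls.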
# [9] = NCI Yeast Anticancer Drug Screen. Data for the wt2 strain (AID 169);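 note: 0% = growth of vehicle-treated yeast cultures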; settings: S. cerevisiae wt2 strain growth inhibition, stronger effect = higher value
# How it was run: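 The panel's yeast strains carry defined changes in DNA repair or cell cycle genes. Each strain is grown with compound, and growth loss is scored relative to vehicle.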
# [10] = NCI Yeast Anticancer Drug Screen. Data for the mlh1 strain (AID 171);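 note: 0% = growth of vehicle-treated control cultures of the same strain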; settings: S. cerevisiae mlh1 strain growth inhibition, stronger effect = higher value
# How it was run: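 Inhibition values reflect reduced yeast growth in the presence of compound, referenced to vehicle controls, using a strain chosen for its alteration in DNA repair or cell cycle control.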
# [11] = NCI Yeast Anticancer Drug Screen. Data for the sgs1 strain (AID 173);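 note: 0% = growth of vehicle-only control cultures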; settings: S. cerevisiae sgs1 mutant, stronger effect = higher value
# How it was run: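 Vehicle-treated cultures served as reference for growth inhibition of a yeast strain altered in DNA damage repair or cell cycle control after compound exposure.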
# [12] = NCI Yeast Anticancer Drug Screen. Data for the mlh1 rad18 strain (AID 175); settings: S. cerevisiae mlh1 rad18 strain growth inhibition, stronger effect = higher value
# How it was run: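 Inhibition values reflect reduced growth of mutant yeast versus vehicle-treated controls following compound exposure; the mutations affect DNA damage repair.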
# [13] = NCI Yeast Anticancer Drug Screen. Data for the rad18 strain (AID 177); settings: S. cerevisiae rad18 mutant growth inhibition, stronger effect = higher value
# How it was run: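 Steps: expose repair-mutant yeast to compound; measure growth; express as inhibition relative to vehicle control.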
# [14] = at 5.0 µM (retest, dose inferred, filed as 0.5)
# [15] = at 50.0 µM (retest, dose inferred, filed as 5.0)
smiles,measurement,setting,value
N=c1oc2ccccc2cc1-c1nc2ccccc2[nH]1,growth inhibition,[1]; at 1.2 µM,1%
same,growth inhibition,[1]; at 3.7 µM,9%
same,growth inhibition,[1]; at 11.0 µM,15%
same,growth inhibition,[1]; at 33.0 µM,28%
same,growth inhibition,[1]; at 100.0 µM,45%
same,growth inhibition,[2]; at 1.2 µM,30%
same,growth inhibition,[2]; at 3.7 µM,48%
same,growth inhibition,[2]; at 11.0 µM,58%
same,growth inhibition,[2]; at 33.0 µM,85% (active)
same,growth inhibition,[2]; at 100.0 µM,91% (active)
same,growth inhibition,[3]; at 1.2 µM,15%
same,growth inhibition,[3]; at 3.7 µM,18%
same,growth inhibition,[3]; [14],7%
same,growth inhibition,[3]; at 11.0 µM,31%
same,growth inhibition,[3]; at 33.0 µM,64%
same,growth inhibition,[3]; [15],85% (active)
same,growth inhibition,[3]; at 50.0 µM,70%
same,growth inhibition,[3]; at 100.0 µM,88% (active)
same,growth inhibition,[4]; at 1.2 µM,-6%
same,growth inhibition,[4]; at 3.7 µM,10%
same,growth inhibition,[4]; [14],2%
same,growth inhibition,[4]; at 11.0 µM,11%
same,growth inhibition,[4]; at 33.0 µM,26%
same,growth inhibition,[4]; [15],66%
same,growth inhibition,[4]; at 50.0 µM,31.8%
same,growth inhibition,[4]; at 100.0 µM,62%
same,growth inhibition,[5]; at 1.2 µM,5%
same,growth inhibition,[5]; at 3.7 µM,11%
same,growth inhibition,[5]; at 11.0 µM,25%
same,growth inhibition,[5]; at 33.0 µM,39%
same,growth inhibition,[5]; at 100.0 µM,88% (active)
same,growth inhibition,[6]; [14],13%
same,growth inhibition,[6]; [15],62%
same,growth inhibition,[6]; at 50.0 µM,47.8%
same,growth inhibition,[7]; at 1.2 µM,6%
same,growth inhibition,[7]; at 3.7 µM,-21%
same,growth inhibition,[7]; at 11.0 µM,12%
same,growth inhibition,[7]; at 33.0 µM,25%
same,growth inhibition,[7]; at 100.0 µM,47%
same,growth inhibition,[8]; at 1.2 µM,-13%
same,growth inhibition,[8]; at 3.7 µM,-12%
same,growth inhibition,[8]; [14],23%
same,growth inhibition,[8]; at 11.0 µM,-3%
same,growth inhibition,[8]; at 33.0 µM,9%
same,growth inhibition,[8]; [15],56%
same,growth inhibition,[8]; at 50.0 µM,33.8%
same,growth inhibition,[8]; at 100.0 µM,57%
same,growth inhibition,[9]; at 1.2 µM,-31%
same,growth inhibition,[9]; at 3.7 µM,-29%
same,growth inhibition,[9]; at 11.0 µM,-13%
same,growth inhibition,[9]; at 33.0 µM,47%
same,growth inhibition,[9]; at 100.0 µM,80% (active)
same,growth inhibition,[10]; at 1.2 µM,0%
same,growth inhibition,[10]; at 3.7 µM,3%
same,growth inhibition,[10]; at 11.0 µM,17%
same,growth inhibition,[10]; at 33.0 µM,42%
same,growth inhibition,[10]; at 100.0 µM,82% (active)
same,growth inhibition,[11]; at 1.2 µM,15%
same,growth inhibition,[11]; at 3.7 µM,28%
same,growth inhibition,[11]; at 11.0 µM,41%
same,growth inhibition,[11]; at 33.0 µM,59%
same,growth inhibition,[11]; at 100.0 µM,82% (active)
same,growth inhibition,[12]; [14],6%
same,growth inhibition,[12]; [15],84% (active)
same,growth inhibition,[12]; at 50.0 µM,16.6%
same,growth inhibition,[13]; at 1.2 µM,2%
same,growth inhibition,[13]; at 3.7 µM,5%
same,growth inhibition,[13]; at 11.0 µM,14%
same,growth inhibition,[13]; at 33.0 µM,27%
same,growth inhibition,[13]; at 100.0 µM,71% (active)
